Our source for the cytotoxicity call values is the antibiotic and cytotoxicity screens of Wong et al. (2023).

Out of some 39,000 compounds screened, about 1,500 (3.8%) were called active. This is one part of a sample in which actives are shown more often than they occur.

The test system of the experiment is HSkMC (human skeletal muscle cells). Kind of experiment: cytotoxicity call (relative viability < 0.9). To be noted: 10 µM.
Take `COc1c(O)cc(O)cc1O`: the cytotoxicity call was “inactive”. Under `CCN(CC)CCCCNc1ncc2cc(-c3c(Cl)cccc3Cl)c(NC(=O)NC(C)(C)C)nc2n1` stands “inactive”.

Turning to `C[C@H](CO)N1C[C@H](C)[C@@H](CN(C)Cc2ccc(Cl)c(Cl)c2)Oc2ccc(NC(=O)Cc3cn(C)c4ccccc34)cc2C1=O`, the cytotoxicity call was “inactive”. Under `C[C@@H]1CN([C@@H](C)CO)C(=O)c2cc(NC(=O)Cc3ccccc3)ccc2O[C@@H](C)CCCCO[C@@H]1CN(C)C(=O)c1ccccc1` stands “inactive”; under `C[C@H](CO)N1C[C@H](C)[C@@H](CN(C)CC2CCCCC2)OCCCC[C@H](C)Oc2ccc(NC(=O)Nc3ccc(C(F)(F)F)cc3)cc2C1=O`, “active”; under `C[C@H]1CN([C@@H](C)CO)C(=O)Cc2cc(NS(=O)(=O)c3cccs3)ccc2O[C@H]1CN(C)S(=O)(=O)c1cccs1`, “inactive”. Under `C[C@@H]1CN([C@@H](C)CO)C(=O)Cc2cc(NC(=O)Nc3ccc4c(c3)OCO4)ccc2O[C@H]1CN(C)Cc1ccc(Cl)c(Cl)c1` stands “inactive”; under `C[C@@H]1CN([C@@H](C)CO)C(=O)c2cccc(NC(=O)Nc3ccc4c(c3)OCO4)c2O[C@@H]1CN(C)Cc1ccc(Oc2ccccc2)cc1`, “inactive”. The entry for `C[C@@H]1CN([C@H](C)CO)C(=O)c2c(c3ccccc3n2C)-c2ccccc2CO[C@H]1CN(C)S(=O)(=O)c1ccc(C(F)(F)F)cc1` is “active”.

In the case of `Cc1noc(C)c1S(=O)(=O)Nc1ccc2c(c1)C(=O)N([C@H](C)CO)C[C@H](C)[C@H](CN(C)Cc1ccc(Cl)c(Cl)c1)OCCCC[C@@H](C)O2`, the cytotoxicity call was “inactive”. The entry for `CCN1C(=O)S[C@@H](CC(=O)O)C1=O` is “inactive”. Consider `COc1ccc(NC(=O)Nc2ccc3c(c2)C(=O)N([C@H](C)CO)C[C@H](C)[C@@H](CN(C)Cc2ccc(C(F)(F)F)cc2)OCCCC[C@H](C)O3)cc1`, for which the cytotoxicity call is “inactive”. The entry for `C[C@H](CO)N1C[C@H](C)[C@H](CN(C)C(=O)Nc2ccc(F)cc2)Oc2ccc(NC(=O)Nc3ccc(C(F)(F)F)cc3)cc2C1=O` is “inactive”. The entry for `CC[C@H](C)[C@H]1O[C@]2(C=C[C@@H]1C)C[C@@H]1C[C@@H](C/C=C(\C)[C@@H](O[C@H]3C[C@H](OC)[C@@H](O[C@H]4C[C@H](OC)[C@@H](NC(C)=O)[C@H](C)O4)[C@H](C)O3)[C@@H](C)/C=C/C=C3\CO[C@@H]4[C@H](O)C(C)=C[C@@H](C(=O)O1)[C@]34O)O2` is “active”; for `CS(=O)(=O)N1C[C@H]2C[C@@H](F)[C@@H](O)[C@@H]2C1` it is “inactive”. The entry for `C[C@@H]1O[C@@H](O[C@H]2[C@H](O)[C@@H](O)[C@H](OC(=O)[C@]34CCC(C)(C)C[C@H]3C3=CC[C@H]5[C@@]6(C)CC[C@H](O[C@@H]7O[C@H](C(=O)O)[C@@H](O)[C@H](O)[C@H]7O)C(C)(C)[C@@H]6CC[C@@]5(C)[C@]3(C)CC4)O[C@@H]2CO)[C@H](O)[C@H](O)[C@H]1O` is “inactive”; for `c1ccc(CCN2CCNCC2)nc1` it is “inactive”; for `CO[C@H]1CN(C)C(=O)c2cc(NC(=O)Nc3cccc(Cl)c3)ccc2OC[C@@H](C)N(C(=O)Nc2c(C)noc2C)C[C@H]1C` it is “inactive”.

Turning to `CO[C@@H]1CN(C)C(=O)c2ccc(NC(=O)Nc3cccc(F)c3)cc2OC[C@@H](C)N(C(=O)Nc2c(C)noc2C)C[C@@H]1C`, the cytotoxicity call is “inactive”.

As for `C[C@H]1CN([C@@H](C)CO)C(=O)Cc2cc(NC(=O)Nc3ccc(C(F)(F)F)cc3)ccc2O[C@@H]1CN(C)C(=O)Nc1ccc(C(F)(F)F)cc1`, the cytotoxicity call is “inactive”. On to `O=C(N/N=C/[C@H](O)[C@@H](O)[C@H](O)[C@H](O)CO[C@H]1O[C@H](CO)[C@H](O)[C@H](O)[C@H]1O)c1ccccn1`, for which the cytotoxicity call is “inactive”. The entry for `Cc1noc(C)c1S(=O)(=O)Nc1ccc2c(c1)CC(=O)N([C@H](C)CO)C[C@@H](C)[C@H](CN(C)S(=O)(=O)c1cccs1)O2` is “inactive”; for `C[C@@H]1CN([C@@H](C)CO)C(=O)c2cc(NC(=O)Nc3ccc(C(F)(F)F)cc3)ccc2O[C@@H](C)CCCCO[C@@H]1CN(C)Cc1ccc2c(c1)OCO2` it is “inactive”.
